From PubChem BioAssay AID1159580 (chemical genetic matrix, 2015)
Where “and” joins values, the source holds several entries; their conditions need not be identical. Equal values may be shown once. In all, about 5,500 compounds went through this assay and about 2,000 (36%) were called active. Roughly 18% stayed inconclusive and do not appear here. Cut-off read from the data, not from the text of the source: active = normalized growth mostly below about 0.91 (no sharp cut-off); inconclusive = no clear call, values can overlap the other calls; inactive = mostly above about 0.92. The list shows a part of the results.

Assay: chemical genetic growth profiling, strain panel (AID 1159580);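 note: tested at 20 µM; growth read once vehicle control cultures reached saturation at 30 °C; 1 = growth at the plate median or of vehicle wells; lower values mean less growth of the strain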
Settings: S. cerevisiae deletion strains, growth OD

Measured: normalized growth

NS(=O)(=O)c1cc(C2(O)NC(=O)c3ccccc32)ccc1Cl (stereo not given)
inactive: locus YAL021C, strain ccr4, active compounds read low 0.958 | locus YAL026C, strain drs2, active compounds read low 0.991 | locus YAL030W, strain snc1, active compounds read low 0.993 | locus YBL061C, strain skt5, active compounds read low 0.996 | locus YBR009C, strain hhf1, active compounds read low 1.01 | locus YBR021W, strain FUR4, active compounds read low 1.02 | locus YBR023C, strain chs3, active compounds read low 0.992 | locus YBR171W, strain sec66, active compounds read low 0.985 | locus YBR229C, strain ROT2, active compounds read low 1.01 | locus YBR231C, strain swc5, active compounds read low 0.972 | locus YBR279W, strain paf1, active compounds read low 0.996 | locus YCL011C, strain gbp2, active compounds read low 0.99 | locus YCL016C, strain dcc1, active compounds read low 0.987 | locus YCL029C, strain bik1, active compounds read low 1.02 | locus YCL061C, strain MRC1, active compounds read low 0.986 | locus YCL069W, strain vba3, active compounds read low 0.999 | locus YCR088W, strain abp1, active compounds read low 0.994 | locus YDL005C, strain med2, active compounds read low 0.974 | locus YDL035C, strain GPR1, active compounds read low 0.997 | locus YDL040C, strain nat1, active compounds read low 0.995 | locus YDL074C, strain BRE1, active compounds read low 1.03 | locus YDL101C, strain DUN1, active compounds read low 1.02 | locus YDL134C, strain PPH21, active compounds read low 1 | locus YDL185W, strain tfp1, active compounds read low 1.03 | locus YDL192W, strain arf1, active compounds read low 1.01 | locus YDR001C, strain nth1, active compounds read low 0.99 | locus YDR069C, strain doa4, active compounds read low 0.993 | locus YDR101C, strain arx1, active compounds read low 1 | locus YDR137W, strain rgp1, active compounds read low 1.01 | locus YDR159W, strain sac3, active compounds read low 1.01 | locus YDR162C, strain NBP2, active compounds read low 1.01 | locus YDR195W, strain ref2 0.929 | locus YDR297W, strain sur2, active compounds read low 0.995 | locus YDR318W, strain mcm21, active compounds read low 1.02 | locus YDR334W, strain swr1, active compounds read low 1.01 | locus YDR335W, strain msn5, active compounds read low 0.991 | locus YDR388W, active compounds read low 1.02 | locus YDR392W, strain spt3, active compounds read low 1.04 | locus YDR502C, strain sam2, active compounds read low 1.02 | locus YEL003W, strain gim4, active compounds read low 0.985 | locus YEL037C, strain rad23, active compounds read low 0.992 | locus YEL061C, strain CIN8 (second series), active compounds read low 1 | locus YEL061C, strain CIN8, active compounds read low 1.01 | locus YER015W, strain faa2, active compounds read low 0.985 | locus YER016W, strain bim1, active compounds read low 0.997 | locus YER110C, active compounds read low 1.02 | locus YER111C, strain swi4, active compounds read low 0.997 | locus YER155C, strain BEM2 (second series), active compounds read low 0.939 | locus YER155C, strain BEM2, active compounds read low 1.01 | locus YER167W, strain BCK2, active compounds read low 1.01 | locus YFR010W, strain ubp6, active compounds read low 0.982 | locus YGL078C, strain dbp3, active compounds read low 1.02 | locus YGL086W, strain mad1, active compounds read low 1.01 | locus YGL167C, strain pmr1, active compounds read low 0.99 | locus YGL173C, strain kem1, active compounds read low 0.968 | locus YGL227W, strain vid30, active compounds read low 0.997 | locus YGL240W, strain doc1, active compounds read low 0.964 | locus YGL248W, strain PDE1, active compounds read low 1.02 | locus YGL253W, strain hxk2, active compounds read low 1 | locus YGR078C, strain PAC10, active compounds read low 1.02 | locus YGR135W, strain pre9, active compounds read low 1.04 | locus YGR229C, strain SMI1, active compounds read low 1.01 | locus YGR252W, strain gcn5, active compounds read low 0.991 | locus YHR013C, strain ard1, active compounds read low 0.952 | locus YHR027C, strain rpn1, active compounds read low 0.99 | locus YHR030C, strain SLT2, active compounds read low 1.01 and 0.984 | locus YHR079C, strain IRE1 (second series), active compounds read low 1.01 | locus YHR079C, strain IRE1, active compounds read low 0.99 | locus YHR094C, strain hxt1, active compounds read low 1.01 | locus YHR129C, strain ARP1, active compounds read low 1.01 | locus YHR142W, strain chs7, active compounds read low 1.01 | locus YHR200W, strain rpn10, active compounds read low 1.02 | locus YIL066C, strain RNR3, active compounds read low 1.01 | locus YIL073C, strain SPO22, active compounds read low 1.06 | locus YIL125W, strain kgd1, active compounds read low 1.01 | locus YIR030C, strain dcg1, active compounds read low 1.03 | locus YJL092W, strain hpr5, active compounds read low 0.993 | locus YJL095W, strain BCK1 (second series), active compounds read low 0.997 | locus YJL095W, strain BCK1, active compounds read low 1.03 and 0.98 | locus YJL115W, strain asf1, active compounds read low 0.983 | locus YJL129C, strain trk1, active compounds read low 0.979 | locus YJL134W, strain LCB3, active compounds read low 1 | locus YJL154C, strain vps35, active compounds read low 0.984 | locus YJL164C, strain tpk1, active compounds read low 0.981 | locus YJL166W, strain qcr8, active compounds read low 0.977 | locus YJL168C, strain set2, active compounds read low 1.02 | locus YJL187C, strain SWE1 (second series), active compounds read low 1.03 | locus YJL187C, strain SWE1, active compounds read low 0.991 | locus YJR043C, strain POL32, active compounds read low 0.986 | locus YJR066W, strain TOR1, active compounds read low 0.946
